# Laboratory results published in the supplement of paper PMC8728848.
# The entries come from a sample that favours the strongest signals as a whole.
# What was measured:
# Experiment in all cases: glycan array binding signal (z-score within array); higher = stronger binding
# Conditions in all cases: glycan notation: IUPAC condensed, linker removed
# [1] = molecular target: Fuc(a1-2)Gal(b1-3)GalNAc(b1-3)Gal(a1-4)Gal(b1-4)Glc
# In short: (§1)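 Glycan array data were curated from 3228 arrays in the Consortium for Functional Glycomics database and kept only where the protein sequence was available. Glycan names were converted to IUPAC-condensed notation, and columns mapping to the same glycan were averaged. The binding signal is a within-array Z-score, averaged across arrays of the same protein sequence at different concentrations or buffers and across linkers. Negative Z-scores can be read as non-binding.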
# [2] = molecular target: Fuc(a1-2)Gal(b1-3)GlcNAc(b1-3)Gal(b1-4)Glc
# In short: as §1
# [3] = molecular target: Fuc(a1-2)[GalNAc(a1-3)]Gal(b1-4)Glc
# In short: as §1
# [4] = molecular target: Fuc(a1-3)GlcNAc
# In short: as §1
# [5] = molecular target: Fuc(a1-3)[Gal(b1-4)]Glc6S
# In short: as §1
# [6] = molecular target: Gal(b1-3)GalNAc
# In short: as §1
# [7] = molecular target: Gal(b1-3)GalNAc(b1-4)[Neu5Ac(a2-3)]Gal(b1-4)Glc
# In short: as §1
# [8] = molecular target: Gal(b1-3)GlcNAc(b1-3)Gal(b1-4)Glc
# In short: as §1
# [9] = molecular target: Gal(b1-3)[Neu5Ac(a2-6)]GlcNAc(b1-6)Gal(b1-4)Glc
# In short: as §1
# [10] = molecular target: Gal(b1-4)GlcNAc(b1-3)Gal(b1-4)Glc
# In short: as §1
# [11] = molecular target: Gal4S(b1-4)GlcNAc
# In short: as §1
# [12] = molecular target: Gal4S6S(b1-4)GlcNAc
# In short: as §1
# [13] = molecular target: Glc(b1-4)Glc
# In short: as §1
# [14] = molecular target: GlcNAc(b1-3)Gal(b1-4)GlcNAc(b1-3)Gal(b1-4)GlcNAc
# In short: as §1
# [15] = molecular target: Man(a1-2)Man(a1-2)Man(a1-3)Man
# In short: as §1
# [16] = molecular target: Man(a1-2)Man(a1-6)[Man(a1-3)]Man(a1-6)[Man(a1-2)Man(a1-2)Man(a1-3)]Man
# In short: as §1
# [17] = molecular target: Neu5Ac(a2-3)Gal(b1-4)GlcNAc(b1-3)Gal(b1-4)GlcNAc(b1-3)Gal(b1-4)GlcNAc
# In short: as §1
# [18] = molecular target: Neu5Ac(a2-6)Gal(b1-4)GlcNAc(b1-2)Man(a1-3)[GlcNAc(b1-2)Man(b1-4)GlcNAc(b1-2)Man(a1-6)]Man(b1-4)GlcNAc(b1-4)GlcNAc
# In short: as §1
# [19] = molecular target: Neu5Ac(a2-6)Gal(b1-4)GlcNAc6S
# In short: as §1
# [20] = molecular target: Neu5Ac(a2-6)GalNAc
# In short: as §1
# [21] = molecular target: Neu5Ac(a2-8)Neu5Ac(a2-8)Neu5Ac(a2-3)Gal(b1-4)Glc
# In short: as §1
binder,measurement,setting,value
TbCVNHOb (Tuber borchii) (protein) MSFYASSEDVRTIEEGGRTWLVGRARRADGSWQDIKLDLDNIIGNRDGHLTWGEQNFTQSASDIRFNFEGGSNVPVLRAKLRNAAGGEQESDLNLGERLTNNNGDLVFN,glycan array binding signal (z-score),[1],0.303
same,glycan array binding signal (z-score),[2],1.56
same,glycan array binding signal (z-score),[3],-0.147
same,glycan array binding signal (z-score),[4],0.012
same,glycan array binding signal (z-score),[5],0.185
same,glycan array binding signal (z-score),[6],-0.117
same,glycan array binding signal (z-score),[7],-0.245
same,glycan array binding signal (z-score),[8],5.86
same,glycan array binding signal (z-score),[9],1.4
same,glycan array binding signal (z-score),[10],2.32
same,glycan array binding signal (z-score),[11],0.051
same,glycan array binding signal (z-score),[12],-0.061
same,glycan array binding signal (z-score),[13],-0.189
same,glycan array binding signal (z-score),[14],-0.144
same,glycan array binding signal (z-score),[15],1.35
same,glycan array binding signal (z-score),[16],-0.185
same,glycan array binding signal (z-score),[17],-0.237
same,glycan array binding signal (z-score),[18],-0.008
same,glycan array binding signal (z-score),[19],-0.275
same,glycan array binding signal (z-score),[20],-0.28
same,glycan array binding signal (z-score),[21],-0.118
